BoNT F protease – BoNT/F light chain protease inhibitors, primary screen, biochemical, flow cytometry, MLPCN library. Multiplex microsphere protease cleavage assay. inhibition, % at 10 µM. 0.22% of 360,000 active; in the data active = inhibition above about 35%, passing the limit was not always enough; inconclusive = no clear call, values can overlap the other calls
BoNT-A LC inh2 – BoNT/A light chain protease inhibitors, primary screen, biochemical, flow cytometry, MLPCN library; Botulinum neurotoxin type A light chain protease (Clostridium botulinum A str. ATCC 3502); multiplex microsphere protease substrate cleavage; inhibition, % at 10 µM; 0.17% of 360,000 active; AID 588499, 2011
Autofluor counter – flagged as autofluorescent in microsphere protease counterscreen; 3.1% of 360,000 active; fluorescence intensity (concentration not given with the values); compound autofluorescence counterscreen, microsphere flow cytometry; hits give high values; in the data active = fluorescence intensity above about 16000; inconclusive = no clear call, values can overlap the other calls
Anthrax LF prot – Bacillus anthracis LF protease inhibitors, primary screen, biochemical, multiplex microsphere, MLPCN library; AID 588501, 2011; multiplex microsphere protease cleavage assay; 0.12% of 360,000 active; inhibition, % at 10 µM; Lethal factor (Bacillus anthracis), P15917
Target sequence (P15917 whole entry, looked up): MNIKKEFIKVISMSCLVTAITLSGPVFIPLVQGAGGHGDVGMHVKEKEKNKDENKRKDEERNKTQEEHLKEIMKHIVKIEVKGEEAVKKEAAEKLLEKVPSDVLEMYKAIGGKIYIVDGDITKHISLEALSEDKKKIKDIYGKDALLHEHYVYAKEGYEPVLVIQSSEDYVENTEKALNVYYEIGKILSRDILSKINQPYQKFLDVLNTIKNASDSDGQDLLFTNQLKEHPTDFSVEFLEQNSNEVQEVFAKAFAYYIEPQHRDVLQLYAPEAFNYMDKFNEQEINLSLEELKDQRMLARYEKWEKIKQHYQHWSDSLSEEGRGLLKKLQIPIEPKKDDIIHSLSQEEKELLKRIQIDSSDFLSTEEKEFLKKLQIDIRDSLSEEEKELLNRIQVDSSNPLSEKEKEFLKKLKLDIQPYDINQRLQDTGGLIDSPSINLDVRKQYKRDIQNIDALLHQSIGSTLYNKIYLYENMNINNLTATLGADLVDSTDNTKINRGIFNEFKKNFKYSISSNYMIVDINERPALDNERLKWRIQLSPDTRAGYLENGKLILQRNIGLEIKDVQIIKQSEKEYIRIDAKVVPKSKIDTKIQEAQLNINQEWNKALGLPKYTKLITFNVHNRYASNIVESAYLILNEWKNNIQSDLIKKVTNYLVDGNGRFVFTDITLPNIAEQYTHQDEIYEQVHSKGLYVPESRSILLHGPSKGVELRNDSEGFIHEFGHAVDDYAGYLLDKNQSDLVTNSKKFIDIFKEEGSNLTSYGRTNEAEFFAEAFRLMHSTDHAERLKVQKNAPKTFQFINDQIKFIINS
Hits are given with their value. Hits are enriched below; roughly 3.5% of the tested compounds scored in any of these assays. Cut-off read from the data, not from the text of the source, unless noted: active = inhibition above about 30%; inconclusive = no clear call, values can overlap the other calls; inactive = below that.

How did O=C(Nc1nnc(CCc2ccccc2)s1)c1ccccc1F do in these assays?
BoNT F protease: inconclusive; BoNT-A LC inh2: inactive; Autofluor counter: inactive; Anthrax LF prot: inactive

How did CN(Cc1ccccc1)C(=O)c1[nH]cnc1C(=O)Nc1ccc(Br)cc1F do in these assays?
BoNT F protease: inactive; BoNT-A LC inh2: inactive; Autofluor counter: inactive; Anthrax LF prot: inactive

How did O=C1NC(C2CC3C=CC2C3)Nc2ccccc21 (configuration not stated) do in these assays?
BoNT F protease: inactive; BoNT-A LC inh2: inactive; Autofluor counter: inactive; Anthrax LF prot: inactive

What do the screens show for `COc1ccc(C)cc1NC(=O)COC(C)=O`?
BoNT F protease: inactive; BoNT-A LC inh2: inactive; Autofluor counter: 16638; Anthrax LF prot: inactive

How did COc1cc(-c2nc3cc(C)ccn3c2NC2CCCCC2)ccc1-c1ccc(C(C)=O)cc1 do in these assays?
BoNT F protease: inactive; BoNT-A LC inh2: inactive; Autofluor counter: 23646; Anthrax LF prot: inactive

What do the screens show for `O=C(O)c1ccc(COc2ccccc2Cl)cc1`?
BoNT F protease: inactive; BoNT-A LC inh2: inactive; Autofluor counter: inactive; Anthrax LF prot: inactive

Results for CC(=O)N(C(C)=O)c1c(N2CCOCC2)c2ccccc2oc1=O ?
BoNT F protease: inactive; BoNT-A LC inh2: inactive; Autofluor counter: 21404; Anthrax LF prot: inactive

How did CC12CCC(C(=O)Nc3ccccc3)(C/C1=N\O)C2(C)C (configuration not stated) do in these assays?
BoNT F protease: inactive; BoNT-A LC inh2: inactive; Autofluor counter: 16758; Anthrax LF prot: inactive

Results for CCOc1ccc(-c2nn(-c3ccccc3)cc2/C=C2\SC(=S)N(C3CCS(=O)(=O)C3)C2=O)cc1 (configuration not stated) ?
BoNT F protease: 43; BoNT-A LC inh2: 36; Autofluor counter: inactive; Anthrax LF prot: inactive

What do the screens show for `Cc1c(C(=O)Nc2ccncc2)oc2c1C(=O)CC(C)(C)C2`?
BoNT F protease: inactive; BoNT-A LC inh2: inconclusive; Autofluor counter: 19786; Anthrax LF prot: inactive

Results for COC(=O)c1ccccc1NS(C)(=O)=O ?
BoNT F protease: inactive; BoNT-A LC inh2: inactive; Autofluor counter: inactive; Anthrax LF prot: inactive

What do the screens show for `CN1CCn2cnc(C(=O)NCCCCCNC(=O)OC(C)(C)C)c2C1=O`?
BoNT F protease: inactive; BoNT-A LC inh2: inactive; Autofluor counter: inactive; Anthrax LF prot: inactive

Results for Cc1ccccc1N(CC(=O)N1CCN(Cc2ccccc2)CC1)S(C)(=O)=O ?
BoNT F protease: inactive; BoNT-A LC inh2: inactive; Autofluor counter: inactive; Anthrax LF prot: inactive

Results for O=c1c2ccccc2nc(CN2CCCCCC2)n1-c1ccc(F)cc1 ?
BoNT F protease: inactive; BoNT-A LC inh2: inactive; Autofluor counter: 24642; Anthrax LF prot: inactive

What do the screens show for `CCOC(=O)CNC(=O)c1ccccc1`?
BoNT F protease: inactive; BoNT-A LC inh2: inactive; Autofluor counter: inactive; Anthrax LF prot: inactive

Results for O=C(CN1CCCC1c1ccc2c(c1)OCCO2)NC(=O)Nc1ccccc1 (configuration not stated) ?
BoNT F protease: inactive; BoNT-A LC inh2: inactive; Autofluor counter: inactive; Anthrax LF prot: inactive

Results for O=C(c1ccc([N+](=O)[O-])cc1)N(Cc1ccc(Cl)cc1Cl)N1C(=O)CCCC1=O ?
BoNT F protease: inactive; BoNT-A LC inh2: inactive; Autofluor counter: 22479; Anthrax LF prot: inactive

How did O=C(c1cccc(Cl)c1)c1nn(-c2ccccc2)c(=O)cc1C(F)(F)F do in these assays?
BoNT F protease: inactive; BoNT-A LC inh2: inactive; Autofluor counter: inactive; Anthrax LF prot: inactive

What do the screens show for `O=C(NNS(=O)(=O)c1ccc(Br)cc1)c1ccncc1`?
BoNT F protease: inactive; BoNT-A LC inh2: inactive; Autofluor counter: 20766; Anthrax LF prot: inactive

What do the screens show for `CCCNC(=O)c1cc(C2CCCCN2C(=O)c2ccc(OC)cc2)on1` (configuration not stated)?
BoNT F protease: inactive; BoNT-A LC inh2: inactive; Autofluor counter: inactive; Anthrax LF prot: inactive

What do the screens show for `COc1ccc(CNC(=O)C(C)OC(=O)c2cccc(N(C)C)c2)cc1` (configuration not stated)?
BoNT F protease: inactive; BoNT-A LC inh2: inactive; Autofluor counter: inconclusive; Anthrax LF prot: inactive

How did CCCCOc1ccc(S(=O)(=O)NC(=O)C2(C)CCN2C(=O)CCc2ccccc2)cc1 (configuration not stated) do in these assays?
BoNT F protease: inactive; BoNT-A LC inh2: inactive; Autofluor counter: inactive; Anthrax LF prot: inactive

How did O=S(=O)(NCC1CCCO1)c1ccc(-c2ccc(S(=O)(=O)NCC3CCCO3)cc2)cc1 (configuration not stated) do in these assays?
BoNT F protease: inactive; BoNT-A LC inh2: inactive; Autofluor counter: inactive; Anthrax LF prot: inactive

Results for Cc1onc(-c2ccccc2Cl)c1C(=O)N1CCC(Cc2ccccc2)CC1 ?
BoNT F protease: inactive; BoNT-A LC inh2: inactive; Autofluor counter: inactive; Anthrax LF prot: inactive
